The results in this text go back to PubChem BioAssay (Tox21).

A number with no mark means an inactive call. Activity calls are given as the source filed them. Calls come from the whole dose curve; as a rule, active = well fitted curve in the direction sought with a large enough effect in the repeat runs; inconclusive = weak or mixed curves; inactive = flat fitted curve, though single readings scatter.
% is set by controls: 0 for no effect and ±100 for the full control effect.

The nature of the test: qHTS assay to test for compound auto fluorescence at 590 nm (red) in HEK293 cells (AID 720679). As to conditions: red autofluorescence 540/590 nm; series mostly up to 91.3 µM; fluorescence, % of fluorescent control: at the top concentration. From the text:
National Center for Advancing Translational Sciences [NCATS]
NIH Chemical Genomics Center [NCGC]
U.S. Environmental Protection Agency [EPA]
National Institutes of Environmental Health Sciences [NIEHS]
National Toxicology Program [NTP]
U.S. Food and Drug Administration [FDA]
Compound auto fluorescence often interferes with screening of the compound library against various biological targets and signaling pathways. Some of these compounds may have fluorophoric properties. Such properties may interfere with the assay outputs resulting in false positives and/or negatives. To decrease such complications and ensure the compound activities are relevant in terms of biological response, the Tox21 10K compound library was screened for auto fluorescence.
From the fluorophores used as reporter signals in our screening assays, the auto fluorescence equivalencies of compounds against three fluorophores have been evaluated: Triamterene, Fluorescein and Rose Bengal sodium for blue, green and red fluorescence, respectively. The fluorescence intensities were measured using Excitation/Emission wavelengths at 405/460nm, 485/535nm and 540/590nm for blue, green and red labels, respectively. This assay includes the red fluorescence data.
Tox21 Assay Protocol Summary:
2,000 HEK293 cells in 5 uL of culture medium containing 10% dialyzed FBS per well were dispensed into black wall/clear bottom 1536-well plates using a Multidrop Combi Dispenser (Thermo Scientific). The assay plates were incubated for 4-5 hr at 37C to allow cell attachment to the well bottom, followed by the transfer of 23 nL compound or DMSO vehicle by a pintool work station (Kalypsys, San Diego, CA). After the assay plates were incubated overnight at 37C and 5% CO2, fluorescence intensities in the assay plates were measured by an Envision (PerkinElmer, Shelton, CT) plate reader using three labels for measuring blue, green and red fluorescence at […] 460, 535 and 590nm respectively.
For the molecule `O=S(=O)(O)C(F)(F)C(F)(F)C(F)(F)C(F)(F)C(F)(F)C(F)(F)F`, the “fluorescence, % of fluorescent control” value was 0.0741%.

As for `O=P(O)(Oc1ccccc1)Oc1ccccc1`, the “fluorescence, % of fluorescent control” value is -0.332%.

As to `OC(Cn1cncn1)(c1ccc(F)cc1)c1ccccc1F` (stereo not given), the “fluorescence, % of fluorescent control” value was 0.148%.

`CCSC(=O)N(CC)C1CCCCC1`: the “fluorescence, % of fluorescent control” value is -0.365%.

For the molecule `c1cc2c(c(N3CCNCC3)c1)OCCO2`, the “fluorescence, % of fluorescent control” value is 0.662% [at 46 µM].

Turning to `CCC#N`, the “fluorescence, % of fluorescent control” value is -0.115% [at 95.7 µM].

In the case of `COc1ncc(F)c2nc(S(=O)(=O)Nc3c(F)cccc3F)nn12`, the “fluorescence, % of fluorescent control” value is -0.0864%.

As for `CN(N=O)C(N)=O`, the “fluorescence, % of fluorescent control” value is -1.15%.

In the case of `Nc1cc2c3c(c1)C(c1ccccc1)=N[C@@H](NC(=O)c1cccnc1)C(=O)N3CC2`, the “fluorescence, % of fluorescent control” value was 0.438%.

Consider `COc1cccc(C(=O)NN(C(=O)c2cc(C)cc(C)c2)C(C)(C)C)c1C`, for which the “fluorescence, % of fluorescent control” value is 0.0265%.

On to `O=C(Oc1ccc(Br)cc1)N1CCN2CCC1CC2`, for which the “fluorescence, % of fluorescent control” value is 0.161%.

In the case of `C[C@H]1CCC[C@H](O)CCCCCc2cc(O)cc(O)c2C(=O)O1`, the molecule was classed as inactive.

Turning to `OCCSCSCCO`, the “fluorescence, % of fluorescent control” value was -0.329%.

Regarding `CCOP(=S)(OCC)Oc1nc(Cl)n(C(C)C)n1`, the “fluorescence, % of fluorescent control” value was 0.103%.

Turning to `CCc1cc2c(s1)-n1c(C)nnc1CN=C2c1ccccc1Cl`, the “fluorescence, % of fluorescent control” value was 0.113% [at 46 µM].

On to `Oc1c(Cl)cccc1Cl`, for which the “fluorescence, % of fluorescent control” value was 0.105%.

With `CCCCc1ccc(O)cc1`, the “fluorescence, % of fluorescent control” value was 0.0426%.

`CCOP(=O)(N=C1SCCS1)OCC`: the “fluorescence, % of fluorescent control” value is -0.171%.

With `CCC1(c2ccccc2)C(=O)N=C(O)NC1=O` (stereo not given), the “fluorescence, % of fluorescent control” value is 0.29%.

For `CC1CCCCC1NC(=O)Nc1ccccc1` (stereo not given), the “fluorescence, % of fluorescent control” value was 0.0686%.

For the molecule `CC(Oc1ccc(Oc2ncc(C(F)(F)F)cc2Cl)cc1)C(=O)O` (stereo not given), the “fluorescence, % of fluorescent control” value was 0.0013%.

For `Cc1nc(N)nc(N)n1`, the “fluorescence, % of fluorescent control” value was 0.36% [at 95.7 µM].

In the case of `CN1C[C@@H](NS(=O)(=O)N(C)C)C[C@@H]2c3cccc4c3c(cn4C)C[C@H]21`, the “fluorescence, % of fluorescent control” value is 0.0394% [at 46 µM].

`COc1ccc2c(c1OC)CN1CCc3cc4c(cc3C1C2)OCO4` (stereo not given): the fluorescence, % of fluorescent control was -0.125% [at 18.6 µM].

As for `CCN(CC)c1nc(C)cc(OP(=S)(OC)OC)n1`, the “fluorescence, % of fluorescent control” value is -0.0602%.

Consider `O=C(NCO)NCO`, for which the “fluorescence, % of fluorescent control” value is 0.337% [at 95.7 µM].

Regarding `ClC(Cl)Br`, the “fluorescence, % of fluorescent control” value is -0.268%.

On to `C=CCC1=C(C)[C@@H](OC(=O)[C@@H]2[C@@H](C=C(C)C)C2(C)C)CC1=O`, for which the “fluorescence, % of fluorescent control” value is -0.123%.

In the case of `COC(=O)C(C)Oc1ccc(Oc2ccc(Cl)cc2Cl)cc1` (stereo not given), the “fluorescence, % of fluorescent control” value is 0.367%.

As to `CC1CN1P(=O)(N1CC1C)N1CC1C` (stereo not given), the “fluorescence, % of fluorescent control” value was -0.321%.

Take `[As]#[In]`: the “fluorescence, % of fluorescent control” value is -0.196%.

On to `CC(C)(C)OC(=O)c1ncn2c1[C@@H]1CCCN1C(=O)c1c(Br)cccc1-2`, for which the “fluorescence, % of fluorescent control” value is -1.06% [at 46 µM].

As to `CCCCP(CCCC)CCCC`, the “fluorescence, % of fluorescent control” value was -0.743%.

In the case of `CCCCOC(=O)c1ccccc1N`, the “fluorescence, % of fluorescent control” value is -0.278%.

On to `COP(=S)(OC)Oc1ccc(S(N)(=O)=O)cc1`, for which the “fluorescence, % of fluorescent control” value is -1.45% [at 46 µM].

Turning to `N#Cc1c(Cl)cccc1Cl`, the “fluorescence, % of fluorescent control” value was 0.317%.

On to `NC(=O)O`, for which the “fluorescence, % of fluorescent control” value is 0.0737%.

Take `CC(N)=S`: the “fluorescence, % of fluorescent control” value was -0.364%.

As to `COc1ccc(C(=O)N2CCCC2=O)cc1`, the “fluorescence, % of fluorescent control” value is -0.0409% [at 46 µM].

Consider `COC(=O)C(c1ccccc1)C1CCCCN1` (stereo not given), for which the result was inactive.
